Assay results as given in PubChem BioAssay AID1159583 (ICCB-Longwood Screening Facility, Harvard Medical School, 2016).
Screen size: about 300,000 compounds; about 310 (0.1%) were called active. Rule as the data show it: active = fluorescence inhibition mostly above about 23% (no sharp cut-off); inactive = mostly below about 17%. Many of the other results were omitted from the sample, so actives are more common in it than they were.

assay: hypoxia reporter signal reduction in M. tuberculosis – fluorescence, absorbance growth readout, primary screen (AID 1159583); conditions: M. tuberculosis hypoxia-regulated fluorescent reporter, stronger effect = higher value, concentration not given here; growth inhibition: measured here: M. tuberculosis growth (absorbance)

| Compound | fluorescence inhibition | growth inhibition |
| --- | --- | --- |
| O=C(NN=Cc1ccc2nccnc2c1)c1ccc(Br)cc1 | -2.27% (inactive) | -1.22% |
| O=C(O)c1cc(C(=O)O)cc(-c2ccc(C=c3sc4nc5ccccc5n4c3=O)o2)c1 | 9.74% (inactive) | 9.98% |
| CCCC(=O)O[C@]1(C(=O)CCl)C(C)CC2C3CCC4=CC(=O)C=C[C@]4(C)[C@@]3(F)C(=O)C[C@@]21C (some centres undefined) | -12.7% (inactive) | 2.62% |
| CC(C)c1ccc(NC(=O)NC2CCCCC2)cc1 | 20.8% (active) | 53% |
| Cc1cccc(C(=O)NN=C2SCC(=O)N2Cc2ccccc2)c1 | -0.985% (inactive) | -2.16% |
| Cc1cccc(C=NNC(=O)CN2CCCCCCC2)c1 | 2.65% (inactive) | 8.69% |
| CCN1C(=O)C(CC(=O)Nc2ccccc2)SC1=Nc1ccccn1 (centres undefined) | 0.176% (inactive) | 4.92% |
| Cc1ccc(NCC(=O)NN=Cc2ccc([N+](=O)[O-])o2)cc1 | -3.3% (inactive) | 3.65% |
| CCOc1ccc2c(c1)C(c1ccc(C)cc1)=NNC(c1ccc(C)cc1)=N2 | 21.9% (inactive) | 10.8% |
| CN1C(=O)C(=NOC(=O)c2ccccc2Cl)c2ccccc21 | 12.3% (inactive) | 3.63% |
| CSc1nsc(NN=Cc2ccccc2)c1C#N | 1.35% (inactive) | 9.85% |
| CC(=NO)C(C)(C)Nc1cccc(F)c1 | -1.15% (inactive) | 4.49% |
| Oc1ccc(C=NNC(=S)Nc2cccnc2)c(O)c1O | 19% (inactive) | 3.53% |
| COc1ccc(C=NNc2c(Cl)cc(Cl)cc2Cl)cc1CN1CCOCC1 | -4.05% (inactive) | 12.6% |
| [O-]C1=N[N+](=Cc2ccc(Cl)cc2)CC1 | 9.03% (inactive) | 2.77% |
| COc1cccc(C=NNc2ncnc3c2ncn3Cc2ccccc2)c1O | 7.12% (inactive) | 2.3% |
| COc1ccc(-c2sc3ccccc3c2C=Cc2ccc(OC)c(OC)c2)cc1 | 17.3% (inactive) | 10% |
| O=C(NN=Cc1cccc2nccnc12)c1ccncc1 | 93.3% |  |
| N#CC(=Cc1ccc(O)c(O)c1)C(=O)c1ccc(O)c(O)c1 | -0.458% (inactive) | -7.09% |
| O=C(NN=CC1CC2CCC1C2)C1CC1 (centres undefined) | -1.06% (inactive) | -3.88% |

| Compound | fluorescence inhibition | growth inhibition |
| --- | --- | --- |
| CCCN(CCC)Cc1c(C(=O)NN=Cc2c[nH]c3ccccc23)nnn1-c1nonc1N | -3.6% (inactive) | 2.65% |
| CCOC(=O)C1=C(N)n2c(sc(=Cc3ccncc3)c2=O)=C(C(=O)OCC)C1c1ccncc1 (centres undefined) | -2.3% (inactive) | -3.45% |
| CC(C)(C)OC(=O)NC(Cc1ccccc1)C(=O)NC(CO)C(O)C1CC1C(=O)NC1CC1 (centres undefined) | 14.6% (inactive) | 4.91% |
| C=C1CCN(C(C)C(=O)NCc2ccc(OC)cc2)S(=O)(=O)c2ccccc21 (centres undefined) | 19.8% (inactive) | 12.8% |
| O=C(Cc1n[nH]c(=O)[nH]c1=O)NN=CCCc1ccccc1 | 11.1% (inactive) | 4.96% |
| COc1ccc(NC(=O)COC(=O)CON=C(C)c2ccc3c(c2)OCO3)cc1S(N)(=O)=O | -7.57% (inactive) | -2.6% |
| CC(=NNc1nc(C)cc(-c2ccccc2)n1)c1ccc(C)o1 | 5.64% (inactive) | 13.1% |
| CC=CC=CC(=O)Nc1cccc(C2=NOC3(C2)CC(C(N)=O)N(C(=O)c2ccccc2C(=O)c2ccccc2)C3)c1 (centres undefined) | -0.767% (inactive) | 8.5% |
| Cn1cc([N+](=O)[O-])c(C(=O)NN=Cc2ccc([N+](=O)[O-])cc2)n1 | -5.59% (inactive) | 5.33% |
| COc1ccc(N(CC(=O)NN=C(C)c2cccs2)S(=O)(=O)c2ccccc2)cc1Cl | -6% (inactive) | -2.78% |
| COc1cc(C=NNC(=O)Cc2c[nH]c3ccccc23)cc(OC)c1OC | 1.09% (inactive) | 3.89% |
| O=C1CSC(=S)N1N=Cc1ccc(C(F)(F)F)cc1 | 17.6% (inactive) | 14.7% |
| CCCCCC=CC1=CC(=O)CC(c2ccc(Cl)cc2)C1 (centres undefined) | -0.281% (inactive) | 11.6% |
| Cc1ccc(C=NNC(=O)CSc2nc3ccccc3n2C)s1 | 13.6% (inactive) | 0.932% |
| Oc1cccc(C=NNc2ncnc3c2ncn3Cc2ccccc2)c1 | 12.7% (inactive) | 4.03% |
| Cc1ccc(C=NN(C)S(=O)(=O)c2ccc(C)cc2)cc1 | -1.94% (inactive) | -2.51% |
| C=CCn1c(SCC(=O)NC(=O)Cc2ccccc2)nc2ccccc2c1=O | 23.4% (active) | 56.9% |
| COc1ccc2ccccc2c1C=NNC(=O)c1cccc(Br)c1 | 6.25% (inactive) | 6.52% |
| COC(=O)c1ccc(C=NN2C(C)CCCC2C)cc1 (centres undefined) | 12.1% (inactive) | 0.227% |
| Cc1cc(SCC(=O)NN=Cc2ccccc2C(=O)O)c(C)cc1Br | 0.764% (inactive) | -1.84% |
